# Measured values taken from ChEMBL document CHEMBL2218924, “A broad activity screen in support of a chemogenomic map for kinase signalling research and drug discovery” (Biochem J, 2013).
# How the values were obtained:
# [1] = biological target: T1, Ephrin type-A receptor 3 (Homo sapiens) (UniProt P29320); details: at 10 µM
# T1 sequence (whole entry): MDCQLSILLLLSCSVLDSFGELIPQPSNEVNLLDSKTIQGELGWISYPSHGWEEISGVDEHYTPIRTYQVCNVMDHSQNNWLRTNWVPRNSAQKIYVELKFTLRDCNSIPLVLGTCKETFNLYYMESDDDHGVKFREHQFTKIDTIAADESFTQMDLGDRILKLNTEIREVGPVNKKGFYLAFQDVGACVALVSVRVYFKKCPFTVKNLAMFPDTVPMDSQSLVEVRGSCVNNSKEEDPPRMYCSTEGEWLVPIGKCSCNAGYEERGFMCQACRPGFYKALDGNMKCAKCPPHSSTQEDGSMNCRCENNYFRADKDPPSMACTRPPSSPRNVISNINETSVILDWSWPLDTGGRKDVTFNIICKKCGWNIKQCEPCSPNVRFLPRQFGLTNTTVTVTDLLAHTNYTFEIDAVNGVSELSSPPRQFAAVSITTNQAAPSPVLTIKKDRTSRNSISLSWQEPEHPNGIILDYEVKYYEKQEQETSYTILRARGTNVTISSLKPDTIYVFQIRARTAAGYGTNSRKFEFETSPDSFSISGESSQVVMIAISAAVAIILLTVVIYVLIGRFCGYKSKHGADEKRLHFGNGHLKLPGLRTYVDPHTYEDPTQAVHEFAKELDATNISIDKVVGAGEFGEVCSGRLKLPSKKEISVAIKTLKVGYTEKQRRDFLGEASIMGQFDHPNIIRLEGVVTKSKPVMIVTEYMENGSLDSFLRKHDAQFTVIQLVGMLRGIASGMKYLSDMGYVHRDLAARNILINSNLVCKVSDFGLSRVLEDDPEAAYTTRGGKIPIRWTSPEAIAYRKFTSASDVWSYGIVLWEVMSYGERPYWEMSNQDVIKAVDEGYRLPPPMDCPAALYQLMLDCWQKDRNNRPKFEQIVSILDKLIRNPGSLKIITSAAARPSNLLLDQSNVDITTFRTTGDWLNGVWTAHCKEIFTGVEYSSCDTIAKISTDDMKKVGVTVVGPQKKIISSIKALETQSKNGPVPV
# [2] = biological target: Ephrin type-A receptor 4 (Homo sapiens) (UniProt P54764); details: at 1 µM
# Ephrin type-A receptor 4 (Homo sapiens), sequence (P54764 whole entry): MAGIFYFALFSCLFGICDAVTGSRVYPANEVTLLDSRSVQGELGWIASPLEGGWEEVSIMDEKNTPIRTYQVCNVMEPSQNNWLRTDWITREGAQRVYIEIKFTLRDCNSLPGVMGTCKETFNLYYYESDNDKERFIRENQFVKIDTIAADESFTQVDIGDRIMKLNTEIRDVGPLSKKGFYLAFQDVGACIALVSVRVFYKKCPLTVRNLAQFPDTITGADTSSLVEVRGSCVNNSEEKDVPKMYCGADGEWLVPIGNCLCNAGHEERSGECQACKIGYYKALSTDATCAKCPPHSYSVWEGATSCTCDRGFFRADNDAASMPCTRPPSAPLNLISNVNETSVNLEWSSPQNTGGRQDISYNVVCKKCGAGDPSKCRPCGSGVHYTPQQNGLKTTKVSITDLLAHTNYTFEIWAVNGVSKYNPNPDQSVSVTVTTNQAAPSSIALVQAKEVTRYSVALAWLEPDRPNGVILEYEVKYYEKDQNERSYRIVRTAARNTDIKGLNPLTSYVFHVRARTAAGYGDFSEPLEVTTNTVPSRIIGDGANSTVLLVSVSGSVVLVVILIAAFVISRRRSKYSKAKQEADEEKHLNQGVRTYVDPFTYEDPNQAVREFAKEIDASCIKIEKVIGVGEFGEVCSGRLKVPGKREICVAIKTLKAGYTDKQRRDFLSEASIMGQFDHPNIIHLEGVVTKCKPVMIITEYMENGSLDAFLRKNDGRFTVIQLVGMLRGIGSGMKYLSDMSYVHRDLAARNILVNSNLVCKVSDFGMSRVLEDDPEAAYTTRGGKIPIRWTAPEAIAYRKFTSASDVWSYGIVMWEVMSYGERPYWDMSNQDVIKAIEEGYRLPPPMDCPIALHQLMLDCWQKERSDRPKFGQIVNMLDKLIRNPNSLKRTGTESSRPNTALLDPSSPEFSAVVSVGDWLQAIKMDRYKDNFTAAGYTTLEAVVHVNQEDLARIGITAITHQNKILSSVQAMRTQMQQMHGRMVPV
# [3] = biological target: Ephrin type-A receptor 5 (Homo sapiens) (UniProt P54756); details: at 1 µM
# Ephrin type-A receptor 5 (Homo sapiens), sequence (P54756 whole entry): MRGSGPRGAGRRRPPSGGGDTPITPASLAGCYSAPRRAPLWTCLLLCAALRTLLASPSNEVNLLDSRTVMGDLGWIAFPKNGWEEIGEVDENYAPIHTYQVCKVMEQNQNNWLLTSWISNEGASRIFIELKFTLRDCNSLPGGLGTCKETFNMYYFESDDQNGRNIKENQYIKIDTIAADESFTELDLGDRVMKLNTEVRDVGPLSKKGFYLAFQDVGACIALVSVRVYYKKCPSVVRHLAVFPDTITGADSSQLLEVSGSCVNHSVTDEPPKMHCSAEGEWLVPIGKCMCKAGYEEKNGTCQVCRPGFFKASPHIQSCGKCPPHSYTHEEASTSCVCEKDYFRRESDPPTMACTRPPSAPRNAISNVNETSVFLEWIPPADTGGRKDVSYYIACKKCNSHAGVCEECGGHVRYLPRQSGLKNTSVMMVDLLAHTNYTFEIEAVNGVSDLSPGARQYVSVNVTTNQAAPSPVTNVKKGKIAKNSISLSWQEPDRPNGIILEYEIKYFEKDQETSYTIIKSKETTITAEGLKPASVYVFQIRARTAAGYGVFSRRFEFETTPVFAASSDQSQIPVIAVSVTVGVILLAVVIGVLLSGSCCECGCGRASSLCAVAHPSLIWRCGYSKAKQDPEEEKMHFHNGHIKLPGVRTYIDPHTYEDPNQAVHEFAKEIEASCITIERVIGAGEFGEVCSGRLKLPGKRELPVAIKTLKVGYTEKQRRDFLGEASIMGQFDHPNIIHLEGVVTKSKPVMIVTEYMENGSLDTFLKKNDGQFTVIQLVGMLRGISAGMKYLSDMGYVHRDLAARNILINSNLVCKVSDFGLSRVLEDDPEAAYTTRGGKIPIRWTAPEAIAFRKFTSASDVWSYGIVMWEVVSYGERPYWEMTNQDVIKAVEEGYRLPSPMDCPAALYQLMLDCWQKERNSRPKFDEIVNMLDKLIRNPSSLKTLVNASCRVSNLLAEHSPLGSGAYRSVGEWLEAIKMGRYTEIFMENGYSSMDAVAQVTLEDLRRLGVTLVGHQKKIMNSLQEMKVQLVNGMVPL
# [4] = biological target: Ephrin type-A receptor 5 (Homo sapiens) (UniProt P54756); details: at 10 µM
# [5] = biological target: Ephrin type-A receptor 7 (Homo sapiens) (UniProt Q15375); details: at 1 µM
# Ephrin type-A receptor 7 (Homo sapiens), sequence (Q15375 28-998 limits assumed): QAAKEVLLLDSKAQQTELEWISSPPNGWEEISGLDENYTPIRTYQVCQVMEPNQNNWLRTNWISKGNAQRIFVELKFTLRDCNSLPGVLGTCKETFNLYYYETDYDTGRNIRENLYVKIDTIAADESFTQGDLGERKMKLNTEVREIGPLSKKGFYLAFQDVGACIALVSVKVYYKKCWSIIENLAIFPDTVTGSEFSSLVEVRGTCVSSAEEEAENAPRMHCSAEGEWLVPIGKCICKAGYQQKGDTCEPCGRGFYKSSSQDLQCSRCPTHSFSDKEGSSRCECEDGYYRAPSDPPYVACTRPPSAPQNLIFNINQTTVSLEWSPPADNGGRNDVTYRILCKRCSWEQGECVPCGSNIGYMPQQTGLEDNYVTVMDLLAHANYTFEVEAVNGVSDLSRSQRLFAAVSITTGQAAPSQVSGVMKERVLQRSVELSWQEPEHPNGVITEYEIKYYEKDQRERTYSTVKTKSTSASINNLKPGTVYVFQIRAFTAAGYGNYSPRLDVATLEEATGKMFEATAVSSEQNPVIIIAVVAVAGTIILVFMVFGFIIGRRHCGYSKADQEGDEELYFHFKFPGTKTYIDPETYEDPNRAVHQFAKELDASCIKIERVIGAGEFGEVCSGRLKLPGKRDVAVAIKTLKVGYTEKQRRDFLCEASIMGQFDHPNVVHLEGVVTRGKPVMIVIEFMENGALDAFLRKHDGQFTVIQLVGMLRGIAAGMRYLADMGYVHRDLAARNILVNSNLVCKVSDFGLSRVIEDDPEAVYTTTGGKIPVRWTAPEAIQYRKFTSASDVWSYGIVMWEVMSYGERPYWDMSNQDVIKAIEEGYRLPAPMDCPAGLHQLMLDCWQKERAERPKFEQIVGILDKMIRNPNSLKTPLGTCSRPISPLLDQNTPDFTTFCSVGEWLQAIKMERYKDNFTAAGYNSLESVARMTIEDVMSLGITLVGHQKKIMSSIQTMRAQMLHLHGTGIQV
# [6] = biological target: Ephrin type-A receptor 7 (Homo sapiens) (UniProt Q15375); details: at 10 µM
# [7] = biological target: T2, Ephrin type-A receptor 8 (Homo sapiens) (UniProt P29322); details: at 1 µM
# T2 sequence (whole entry): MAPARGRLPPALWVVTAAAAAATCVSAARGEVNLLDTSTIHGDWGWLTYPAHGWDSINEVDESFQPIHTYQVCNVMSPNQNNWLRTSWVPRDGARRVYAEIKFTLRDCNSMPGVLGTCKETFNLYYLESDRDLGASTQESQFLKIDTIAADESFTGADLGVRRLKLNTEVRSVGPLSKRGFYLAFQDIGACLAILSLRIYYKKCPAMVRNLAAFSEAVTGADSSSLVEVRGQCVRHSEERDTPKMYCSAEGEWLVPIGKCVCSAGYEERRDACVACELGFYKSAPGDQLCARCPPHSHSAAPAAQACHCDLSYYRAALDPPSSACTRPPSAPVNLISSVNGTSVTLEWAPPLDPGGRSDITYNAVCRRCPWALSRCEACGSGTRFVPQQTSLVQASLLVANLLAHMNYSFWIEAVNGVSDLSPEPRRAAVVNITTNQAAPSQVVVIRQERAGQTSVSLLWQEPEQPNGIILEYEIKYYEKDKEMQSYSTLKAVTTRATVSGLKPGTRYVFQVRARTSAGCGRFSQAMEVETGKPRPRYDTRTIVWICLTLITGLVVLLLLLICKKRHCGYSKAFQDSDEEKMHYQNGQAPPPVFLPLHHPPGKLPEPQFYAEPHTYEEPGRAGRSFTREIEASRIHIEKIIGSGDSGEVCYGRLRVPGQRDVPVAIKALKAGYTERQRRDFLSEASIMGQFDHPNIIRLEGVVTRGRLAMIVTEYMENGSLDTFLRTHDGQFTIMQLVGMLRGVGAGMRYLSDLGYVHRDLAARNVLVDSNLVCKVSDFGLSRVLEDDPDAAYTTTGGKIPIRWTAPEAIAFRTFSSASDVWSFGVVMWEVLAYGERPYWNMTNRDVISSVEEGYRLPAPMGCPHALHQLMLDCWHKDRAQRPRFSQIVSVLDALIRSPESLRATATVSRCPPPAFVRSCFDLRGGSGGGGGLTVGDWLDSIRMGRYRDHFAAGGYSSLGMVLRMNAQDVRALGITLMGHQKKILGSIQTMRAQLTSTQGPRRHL
# [8] = biological target: T2, Ephrin type-A receptor 8 (Homo sapiens); details: at 10 µM
# [9] = biological target: T3, Ephrin type-B receptor 1 (Homo sapiens) (UniProt P54762); details: at 1 µM
# T3 sequence (whole entry): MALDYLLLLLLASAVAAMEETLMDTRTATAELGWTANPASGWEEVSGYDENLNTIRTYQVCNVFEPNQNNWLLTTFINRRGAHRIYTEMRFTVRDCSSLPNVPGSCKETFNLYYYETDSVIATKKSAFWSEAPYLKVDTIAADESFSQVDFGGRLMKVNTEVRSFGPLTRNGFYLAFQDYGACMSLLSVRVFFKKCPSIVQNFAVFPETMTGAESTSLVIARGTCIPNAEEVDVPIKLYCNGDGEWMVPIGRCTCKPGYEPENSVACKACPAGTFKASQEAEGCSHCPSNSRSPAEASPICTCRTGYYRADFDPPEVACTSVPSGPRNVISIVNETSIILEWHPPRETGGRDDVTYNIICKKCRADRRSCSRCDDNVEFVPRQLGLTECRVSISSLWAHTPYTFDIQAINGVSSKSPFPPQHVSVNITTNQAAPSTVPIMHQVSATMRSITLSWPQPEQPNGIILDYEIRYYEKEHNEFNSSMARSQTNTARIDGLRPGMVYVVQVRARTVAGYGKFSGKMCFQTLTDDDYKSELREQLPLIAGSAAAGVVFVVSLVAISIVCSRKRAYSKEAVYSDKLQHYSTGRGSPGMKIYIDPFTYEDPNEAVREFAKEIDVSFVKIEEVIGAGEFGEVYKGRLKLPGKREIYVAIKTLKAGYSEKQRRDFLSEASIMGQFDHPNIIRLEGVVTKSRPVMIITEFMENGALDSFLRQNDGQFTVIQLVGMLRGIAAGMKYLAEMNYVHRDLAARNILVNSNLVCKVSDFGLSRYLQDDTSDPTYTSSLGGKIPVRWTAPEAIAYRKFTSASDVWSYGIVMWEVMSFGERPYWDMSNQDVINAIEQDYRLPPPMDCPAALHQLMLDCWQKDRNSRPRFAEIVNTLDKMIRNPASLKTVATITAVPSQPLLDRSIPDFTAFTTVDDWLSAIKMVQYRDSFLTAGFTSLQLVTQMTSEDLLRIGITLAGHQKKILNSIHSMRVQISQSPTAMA
# [10] = biological target: T3, Ephrin type-B receptor 1 (Homo sapiens); details: at 10 µM
# [11] = biological target: T4, Ephrin type-B receptor 3 (Homo sapiens) (UniProt P54753); details: at 10 µM
# T4 sequence (whole entry): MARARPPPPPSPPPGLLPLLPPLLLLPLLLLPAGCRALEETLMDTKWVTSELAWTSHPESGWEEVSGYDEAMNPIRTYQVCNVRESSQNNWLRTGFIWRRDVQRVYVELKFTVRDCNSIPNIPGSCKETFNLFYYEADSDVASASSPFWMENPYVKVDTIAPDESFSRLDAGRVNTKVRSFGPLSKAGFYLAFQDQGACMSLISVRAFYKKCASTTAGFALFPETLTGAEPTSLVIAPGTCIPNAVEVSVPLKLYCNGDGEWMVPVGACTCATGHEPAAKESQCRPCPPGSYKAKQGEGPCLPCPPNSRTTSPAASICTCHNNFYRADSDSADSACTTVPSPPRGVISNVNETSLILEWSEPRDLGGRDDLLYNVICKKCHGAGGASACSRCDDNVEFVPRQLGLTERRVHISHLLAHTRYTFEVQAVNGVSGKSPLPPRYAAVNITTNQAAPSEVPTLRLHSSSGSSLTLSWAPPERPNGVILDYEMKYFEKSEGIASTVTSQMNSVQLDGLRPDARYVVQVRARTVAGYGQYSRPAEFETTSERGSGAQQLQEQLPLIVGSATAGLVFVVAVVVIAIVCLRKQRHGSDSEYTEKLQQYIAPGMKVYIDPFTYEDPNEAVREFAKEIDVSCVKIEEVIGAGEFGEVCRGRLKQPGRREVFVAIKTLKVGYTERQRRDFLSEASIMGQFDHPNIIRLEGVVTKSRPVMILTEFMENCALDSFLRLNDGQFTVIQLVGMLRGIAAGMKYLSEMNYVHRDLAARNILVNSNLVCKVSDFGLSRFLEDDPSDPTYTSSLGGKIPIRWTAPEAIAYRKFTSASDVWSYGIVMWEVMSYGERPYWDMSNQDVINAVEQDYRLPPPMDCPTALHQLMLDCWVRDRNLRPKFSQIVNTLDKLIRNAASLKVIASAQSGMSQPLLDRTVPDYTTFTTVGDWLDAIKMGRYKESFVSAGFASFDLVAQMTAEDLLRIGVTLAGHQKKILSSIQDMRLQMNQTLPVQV
# [12] = biological target: T5, Ephrin type-B receptor 4 (Homo sapiens) (UniProt P54760); details: at 1 µM
# T5 sequence (whole entry): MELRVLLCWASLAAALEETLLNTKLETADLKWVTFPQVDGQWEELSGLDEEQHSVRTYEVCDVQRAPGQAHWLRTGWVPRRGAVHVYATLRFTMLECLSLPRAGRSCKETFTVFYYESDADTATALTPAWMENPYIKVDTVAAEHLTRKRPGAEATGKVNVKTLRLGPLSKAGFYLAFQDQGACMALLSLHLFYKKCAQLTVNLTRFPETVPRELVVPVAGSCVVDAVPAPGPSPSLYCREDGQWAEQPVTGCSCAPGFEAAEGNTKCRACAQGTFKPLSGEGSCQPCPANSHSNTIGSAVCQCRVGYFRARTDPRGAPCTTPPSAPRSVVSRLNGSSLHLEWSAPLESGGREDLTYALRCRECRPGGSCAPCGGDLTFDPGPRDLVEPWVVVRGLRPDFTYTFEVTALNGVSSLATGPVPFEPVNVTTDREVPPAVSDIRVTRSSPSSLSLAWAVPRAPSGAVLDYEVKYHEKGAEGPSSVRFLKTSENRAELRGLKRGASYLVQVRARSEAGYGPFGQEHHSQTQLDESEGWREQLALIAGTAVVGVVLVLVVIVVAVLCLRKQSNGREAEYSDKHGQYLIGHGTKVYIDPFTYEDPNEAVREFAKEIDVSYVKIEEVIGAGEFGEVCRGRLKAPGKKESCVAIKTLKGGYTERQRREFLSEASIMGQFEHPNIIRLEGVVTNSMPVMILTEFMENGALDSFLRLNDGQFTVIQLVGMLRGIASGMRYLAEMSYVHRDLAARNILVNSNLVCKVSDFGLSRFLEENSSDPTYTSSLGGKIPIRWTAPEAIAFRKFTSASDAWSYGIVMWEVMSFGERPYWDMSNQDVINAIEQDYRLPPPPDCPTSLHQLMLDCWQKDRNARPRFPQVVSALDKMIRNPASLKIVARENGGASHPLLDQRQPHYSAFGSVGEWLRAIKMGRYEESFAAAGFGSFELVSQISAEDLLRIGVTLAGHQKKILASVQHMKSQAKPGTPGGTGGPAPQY
# [13] = biological target: T5, Ephrin type-B receptor 4 (Homo sapiens); details: at 10 µM
# [14] = biological target: Receptor tyrosine-protein kinase erbB-4 (Homo sapiens) (UniProt Q15303); details: at 1 µM
# Receptor tyrosine-protein kinase erbB-4 (Homo sapiens), sequence (Q15303 whole entry): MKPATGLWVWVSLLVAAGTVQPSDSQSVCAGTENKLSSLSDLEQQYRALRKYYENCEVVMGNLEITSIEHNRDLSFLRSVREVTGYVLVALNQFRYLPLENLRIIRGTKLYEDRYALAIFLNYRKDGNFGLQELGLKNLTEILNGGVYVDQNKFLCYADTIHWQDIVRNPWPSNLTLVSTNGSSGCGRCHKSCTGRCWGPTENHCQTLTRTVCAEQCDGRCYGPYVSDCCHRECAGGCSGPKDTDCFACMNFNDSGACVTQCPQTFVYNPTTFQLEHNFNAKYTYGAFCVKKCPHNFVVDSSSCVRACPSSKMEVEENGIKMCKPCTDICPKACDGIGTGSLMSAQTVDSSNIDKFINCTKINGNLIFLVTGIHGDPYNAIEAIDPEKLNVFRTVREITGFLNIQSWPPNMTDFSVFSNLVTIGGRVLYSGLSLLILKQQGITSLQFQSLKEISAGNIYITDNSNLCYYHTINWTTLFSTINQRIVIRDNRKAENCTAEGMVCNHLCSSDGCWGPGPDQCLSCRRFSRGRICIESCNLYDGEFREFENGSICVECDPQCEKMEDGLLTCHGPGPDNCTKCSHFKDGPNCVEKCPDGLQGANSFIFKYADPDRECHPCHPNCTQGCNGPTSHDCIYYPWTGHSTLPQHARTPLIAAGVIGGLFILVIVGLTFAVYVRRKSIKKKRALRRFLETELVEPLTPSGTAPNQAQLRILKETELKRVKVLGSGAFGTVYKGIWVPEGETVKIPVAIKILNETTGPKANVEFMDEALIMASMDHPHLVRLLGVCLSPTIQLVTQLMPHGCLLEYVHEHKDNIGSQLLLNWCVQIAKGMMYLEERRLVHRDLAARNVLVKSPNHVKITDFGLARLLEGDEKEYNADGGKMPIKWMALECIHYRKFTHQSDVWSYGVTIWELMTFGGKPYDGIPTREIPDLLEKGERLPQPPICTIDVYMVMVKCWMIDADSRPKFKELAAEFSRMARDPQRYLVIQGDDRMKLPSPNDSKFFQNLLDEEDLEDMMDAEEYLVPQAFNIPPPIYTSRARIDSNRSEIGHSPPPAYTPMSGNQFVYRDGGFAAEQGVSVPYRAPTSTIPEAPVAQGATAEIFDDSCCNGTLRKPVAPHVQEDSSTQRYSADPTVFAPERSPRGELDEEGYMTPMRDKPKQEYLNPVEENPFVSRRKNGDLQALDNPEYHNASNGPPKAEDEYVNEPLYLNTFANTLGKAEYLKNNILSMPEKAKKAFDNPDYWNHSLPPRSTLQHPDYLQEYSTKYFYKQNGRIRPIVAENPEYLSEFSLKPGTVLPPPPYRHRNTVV
# [15] = biological target: Receptor tyrosine-protein kinase erbB-4 (Homo sapiens) (UniProt Q15303); details: at 10 µM
# [16] = biological target: Focal adhesion kinase 1 (Homo sapiens) (UniProt Q05397); details: at 1 µM
smiles,measurement,setting,value
CC(C)c1nn(-c2c(Cl)cccc2Cl)c2nc(Cc3ccc(OCCO)cc3)[nH]c(=O)c12,residual activity,[1],85%
same,residual activity,[2],121%
same,residual activity,[3],106%
same,residual activity,[4],106%
same,residual activity,[5],97%
same,residual activity,[6],88%
same,residual activity,[7],94%
same,residual activity,[8],89%
same,residual activity,[9],90%
same,residual activity,[10],84%
same,residual activity,[11],108%
same,residual activity,[12],86%
same,residual activity,[13],76%
same,residual activity,[14],103%
same,residual activity,[15],91%
same,residual activity,[16],109%
